# Screens (PubChem BioAssay)
# Statin myotox sup – suppression of simvastatin myotoxicity; C2C12 myotubes + simvastatin, ATP luminescence, 48 h; scaled: DMSO 0, geranylgeraniol control 100; rescue of ATP level, % at 7.49 µM; 330,000 compounds, 0.78% hits;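 active means mean ATP rescue above about 67%, or every replicate alone reaching that limit, limit read from the data, passing the limit was not always enough; inconclusive means no clear call, values can overlap the other calls; inactive means mean under the limit and some replicate under it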;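 further: myotubes were challenged with 10 µM simvastatin during compound exposure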
# miR-122 sensor – blocks miR-122 activity in Huh7 sensor cells. Huh7 miR-122 Renilla luciferase sensor, 48 h; neutral wells = 0, positive control = 100. activation (reporter increase), % at 12.5 µM. 340,000 compounds, 0.3% hits;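 active means mean replicate activation score at least 90 and every replicate individually at or above 90; inconclusive means only one of the two criteria met; inactive means neither criterion met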;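 further: higher luciferase means less miR-122 activity so hits act as miR-122 inhibitors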
# NSD2 inh – NSD2 (human) methyltransferase inhibition. O96028. NSD2 peptide methylation, AlphaScreen, 120 min. inhibition, % at 12.5 µM. 310,000 compounds, 0.54% hits; in the data active means inhibition above about 50%
# PglD inh – PglD (C. jejuni) enzyme inhibition; purified PglD enzyme, DTNB colorimetric CoA detection; inhibition, % at 12.5 µM; 360,000 compounds, 0.098% hits; in the data active means inhibition above about 16%, passing the limit was not always enough; inconclusive means no clear call, values can overlap the other calls
# Alpha artifact – interferes with AlphaScreen signal, flagging NSD2 false positives | 1,500 compounds, 9.4% hits | AC35, µM (highest dose often 10 µM), for inactives: top-dose activity change, negative = signal loss | AlphaScreen artifact counterscreen, preloaded methylated H4 peptide | AID 1053174 | shares compounds with NSD2 inh; call rule not given here
# Starred values were filed as active, the others as inactive; ? = inconclusive; nt = not tested or not shown; [ ] = another dose, or the depositor's remark. Compounds with a hit are over-represented: about 1.2% of the library has one in this group of screens.
SMILES,Statin myotox sup,miR-122 sensor,NSD2 inh,PglD inh,Alpha artifact
CCOc1ccc2[nH]c3c(NCCN(CC)CC)ncnc3c2c1,-11,-3,103*,5,-4%
CCc1cc(OCCN2C(=O)NC(C)(C)C2=O)ccc1Cl,-10,-1,72*,3,-3%
C[C@@H]1CN([C@@H](C)CO)C(=O)c2cccc(NS(=O)(=O)c3ccc(F)cc3)c2O[C@@H]1CN(C)Cc1ccc(C(F)(F)F)cc1,5,-1[16.7 µM],nt,-2,nt
COc1cc(Br)c(C(=O)c2nccc3cc(OC)c(OC)cc23)cc1OC,-9,1,99*,2,-5%
COc1ccc(NS(=O)(=O)c2ccc3c(c2)[C@H]2C=CC[C@H]2[C@@H](c2ccc(C(=O)O)cc2)N3)cc1,-3,1,55*,0,-11%
C[C@H]1CN([C@@H](C)CO)C(=O)c2cccc(NC(=O)c3ccncc3)c2O[C@H]1CN(C)CC1CCCCC1,2,24[16.7 µM],nt,3,nt
C=CCN1CCN(C(c2cccc(OC)c2OC)c2nnnn2CCC(C)C)CC1 (configuration not stated),nt,nt,98*,nt,-4%
O=C1CCN2C=Nc3cccc4ccc1c2c34,nt,-6,115*,-23,3%
COc1ccc(-c2ncncc2-c2ccccc2)c(O)c1,-7,nt,68*,5,-2%
COc1ccccc1C(=O)Nc1ccc2c(c1)C(=O)N(C)C[C@H](OC)[C@@H](C)CN(C)[C@H](C)CO2,9,nt,nt,-1,nt
CCN(CC)CCNC(=O)Cc1nn(Cc2ccccc2)c(=O)c2ccccc12,-3,2,51*,-4,-2%
CCOCCCNC1=C(Cl)C(=O)c2ccccc2C1=O,nt,nt,81*,nt,-14%
O=C(c1ccc(F)cc1)N1[C@@H]2CNc3ccccc3[C@@H]2[C@@H]1CO,3,5[16.7 µM],nt,-6,nt
O=C(OCc1cccc2ccccc12)C1CC(=O)N(c2ccccc2)C1 (configuration not stated),2,0,79*,-7,-4%
COc1ccc(C(=O)Cc2nnc(C)s2)cc1,nt,nt,69*,nt,2%
Cc1cc(=O)n(Cc2ccccc2)c(O)c1C#N,0,-2,53*,3,-7%
O=C(/C=C/c1cccs1)Nc1ccc(N2CCOCC2)c(S(=O)(=O)Nc2ccccc2Cl)c1,nt,74,-2,2,nt
CCN(CC)CCCNC(=O)c1cc2c(Cl)nc3ccccc3c2s1,nt,nt,80*,nt,-4%
CCN(CC)C(=O)CSc1nc2ccccc2c(=O)n1CCC(=O)NCc1ccc(F)cc1,3,-8,121*,-3,0%
O=C(O)c1ccc2c(c1)C(=O)N(c1cccc(C(=O)/C=C/c3ccccc3)c1)C2=O,nt,nt,89*,nt,-2%
C[C@@H]1CN([C@@H](C)CO)C(=O)c2cc(/C=C/c3ccccc3)cnc2O[C@H]1CN(C)C(=O)Nc1ccccc1F,60,-4[16.7 µM],nt,0,nt
Cc1ccnc(NC(=O)c2cccc(NC(=O)c3ccc(Cl)cc3Cl)c2)c1,nt,nt,3,nt,nt
CCc1ccc(-n2cccc2/C=C2/C(=N)N3C(=NC2=O)SN=C3S(C)(=O)=O)cc1,nt,nt,89*,nt,-10%
C[C@@H]1CN([C@@H](C)CO)C(=O)c2cc(NC(=O)c3ccncc3)ccc2O[C@H]1CN(C)Cc1ccncc1,-2,8[16.7 µM],nt,-2,nt
CCOC(=O)c1c(C#N)c(SCC(=O)Nc2ccc(OC)cc2)nc2c1CN(CC)CC2,1,nt,70*,15,-3%
SMILES,Statin myotox sup,miR-122 sensor,NSD2 inh,PglD inh,Alpha artifact
Cc1cc(N=Nc2ccccc2C(=O)O)c(C)c(C)c1O,nt,nt,24,nt,nt
C[C@H](CO)N1C[C@H](C)[C@@H](CN(C)S(=O)(=O)c2cccs2)OCCCC[C@H](C)Oc2ccc(NC(=O)CCC(F)(F)F)cc2C1=O,nt,1[16.7 µM],nt,4,nt
CC=Cc1ccc2n(c1=O)C[C@H]1[C@H](CO)[C@@H](C(=O)NCc3cccc(OC)c3)N[C@@H]21 (mixture of isomers),15,nt,nt,13,nt
C/C=C/c1cnc2c(c1)C(=O)N([C@@H](C)CO)C[C@H](C)[C@H](CN(C)C(=O)C1CCC1)O2,21,7[16.7 µM],nt,nt,nt
CCN(CC)CCNS(=O)(=O)c1ccc2c3c(cccc13)C(=O)N2,-7,nt,55*,6,1%
CC1(C)C2CCC1(C)C(OC(=O)CSc1nc(N)cc(=O)[nH]1)C2 (configuration not stated),38,-4,80*,0,-4%
CC(C)c1ccc(/C=N/Nc2cc(N3CCOCC3)nc(N3CCOCC3)n2)cc1,nt,6,3,0,nt
CCOc1cc(N2CCOCC2)c(OCC)cc1NC(C)C(=O)N1CCN(CC)CC1 (configuration not stated),nt,nt,90*,nt,2%
C=CCOn1c(-n2nc(C)cc2C)nc2ccccc2c1=O,-4,-10,1,9,nt
COc1ccc(CNC(=O)C[C@@H]2CC[C@@H](NC(=O)Nc3ccc4c(c3)OCO4)[C@H](CO)O2)cc1,5,nt,nt,nt,nt
CC(C)NC(=O)N(C)C[C@@H]1Oc2ccc(NS(=O)(=O)c3ccc(F)cc3)cc2CC(=O)N([C@@H](C)CO)C[C@@H]1C,-7,0[16.7 µM],nt,0,nt
O=C(O)COc1ccc(/C=C/C(=O)c2ccc3ccccc3c2)cc1,-19,nt,88*,4,-5%
COCCNC(=O)[C@@H]1[C@@H](CO)[C@@H]2Cn3c(ccc(-c4ccc(F)cc4)c3=O)[C@H]1N2C,-8,1[16.7 µM],nt,-1,nt
CCN(CC)CCCNc1nc2ccccc2c2[nH]c3ccc(OC)cc3c12,nt,nt,56*,nt,-7%
CCCC#Cc1ccc2c(c1)O[C@@H](CN(C)C(=O)C1CC1)[C@H](C)CN([C@@H](C)CO)S2(=O)=O,2,5[16.7 µM],nt,1,nt
CN(c1ccc(O)cc1)c1nc(-c2cccs2)cs1,nt,nt,-3,nt,nt
NS(=O)(=O)c1ccc(CCNC(=O)CCCNC(=O)c2ccc(Cl)cc2)cc1,-7,nt,2,0,nt
CCc1ccc(N(CC(=O)NCc2ccc3c(c2)OCO3)C(=O)c2csnn2)cc1,-4,nt,60*,-2,-2%
CC(=O)Nc1ccc(NS(=O)(=O)c2cc(-c3cnc(C4CC4)o3)ccc2C)cc1,-22,10,3,-3,nt
Cc1noc(C)c1NC(=O)N(C)C[C@H]1Oc2ccc(NC(=O)Nc3ccc4c(c3)OCO4)cc2CC(=O)N([C@H](C)CO)C[C@@H]1C,5,-4[16.7 µM],nt,5,nt
Cn1cc2ccc(N)cc2n1,8,-1,87*,-1,0%
N#Cc1c2nc3ccccc3nc2n2cc(NC(=O)c3ccc(F)cc3)ccc12,nt,nt,73*,nt,-4%
O=C(COC(=O)c1ccc([N+](=O)[O-])s1)Nc1ncc(C(F)(F)F)cc1Cl,6,-5,75*,-1,0%
Cc1cc(C(=O)COC(=O)c2n[nH]c3ccccc23)c(C)n1C,nt,2,71*,-2,-2%
Cc1ccc(CN2C(=O)N/C(=C\c3cccn3-c3cccc(C(=O)O)c3)C2=O)cc1,5,-1,59*,-3,-6%
CC(C)NC(=O)N[C@@H]1CC[C@@H](CC(=O)NCc2ccc(Oc3ccccc3)cc2)O[C@H]1CO,30,nt,nt,3,nt
